# Source: PubChem BioAssay AID1117294 (Broad Institute, 2014)
# Unmarked numbers belong to inactive results.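 The calls were made as follows: active = Lowers HeLa cell ATP signal, with fitted half-maximal potency at most twice the top tested dose in every run; inconclusive = runs disagree, or fits flat mid-range or poor; inactive = every run inactive, including signal rising.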
# Test: cervical carcinoma cell viability loss – CellTiter-Glo luminescence, dry powder, set 3, cytotoxicity control, dose response (AID 1117294)
# Details: HeLa viability, ATP luminescence (CellTiter-Glo), 72 h; at 0.05 µM
row,SMILES,max activity [%]
1,COc1ccc(C(=O)O)cc1S(=O)(=O)Nc1cc(C(F)(F)F)ccc1N1CCN(C(C)=O)CC1,-16.6
2,COc1ccc(C(=O)O)cc1S(=O)(=O)Nc1ccc(N2CCCCC2)cc1C(F)(F)F,-17
3,COc1ccc(C2=NN(c3ccc(C(=O)O)cc3)C(c3ccc(OC)c(OC)c3)C2)cc1 (stereo not drawn),-16.2
